From PubChem
Rab9 prom act = qHTS Assay for Rab9 Promoter Activators; Huh7 Rab9 promoter-luciferase reporter, luminescence, 24 h; Potency, µM (series often up to 9.22 µM), for the others: at the top dose activation, negative = inhibition, usual class: activators; actives 2.8% (n = 320,000); note: % of control where 0% means no effect; nearly all actives have a fitted effect of over 60% in size
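Huh7 cells stably carrying a Rab9 promoter-luciferase reporter, 1500 cells per well in OP-MEM I with 10% FBS, treated with compound 24 hours at 37C. Luciferase activity read by luminescence after 10 minutes with Amplite reagent.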
ELG1 genotoxic = qHTS screen for small molecules that induce genotoxicity in human embryonic kidney (HEK293T) cells expressing luciferase-tagged ELG1; HEK293T ELG1-luciferase reporter, luminescence, 16 h; Potency, µM (highest dose often 46 µM), for inactives: at the highest dose activity change, positive = activation, hits mostly activators; actives 1.3% (n = 330,000); AID 504466, 2011; note: % of control where 0% means no effect; nearly all actives have a fitted effect of over 60% in size
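Luminescence read-out: rising ELG1-luciferase signal, reflecting elevated ELG1 protein under genetic stress, flags genotoxic compounds. Cells were treated for 16 hr at 37 °C before ONE-Glo detection.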
ELG1 DNA repair = qHTS screen for small molecules that inhibit ELG1-dependent DNA repair in human embryonic kidney (HEK293T) cells expressing luciferase-tagged ELG1 | HEK293T ELG1-luciferase reporter, luminescence, 16 h; DNA damage induced by 5-fluorouridine | Potency, µM (highest dose often 46.1 µM), without a hit: at the top dose activity change, negative = inhibition, usual class: inhibitors | actives 2.3% (n = 330,000); note: % is set by controls: 0 for no effect and ±100 for the full control effect; nearly all actives have a fitted effect of over 55% in size
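Quantitative HTS, concentration-response format. 2,000 cells/well co-treated with 5-fluorouridine and compound, 16 hr in 5% CO2 at 37 °C; ONE-Glo luminescence read after 30 min.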
FLuc modulator = qHTS profiling assay for firefly luciferase inhibitor/activator using purifed enzyme and Km concentrations of substrates (counterscreen for miR-21 project); purified FLuc, Km substrates, luminescence inhibition; Potency, µM (series often up to 57.5 µM), inactives show top-dose activity change, negative = inhibition, usual class: inhibitors; AID 588342, 2011; actives 6.9% (n = 360,000);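 note: plate controls were vehicle for no effect and reference inhibitor for full effect; nearly all actives have a fitted effect of over 55% in size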
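Purified P. pyralis luciferase (10nM final) with 10uM D-luciferin and 10uM ATP (Km levels) in 50mM Tris acetate pH 7.5, 10mM Mg acetate, 0.01% Tween-20, 0.05% BSA; qHTS 6-point titration, ~60 µM downward; luminescence read.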
SMN2 splice enh = qHTS Assay for Enhancers of SMN2 Splice Variant Expression | HEK293 SMN2-luciferase splicing reporter, luminescence, 30-36 h | Potency, µM (titrated, usually from 46.1 µM), without a hit: at the highest dose activity change, positive = activation, hits mostly activators | actives 2.8% (n = 210,000) | AID 1458, 2008; note: % of control where 0% means no effect; nearly all actives have a fitted effect of over 55% in size
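HEK293 cells carry an SMN2 minigene-luciferase reporter in which exon 7 inclusion puts luciferase in frame. Cells were seeded at 2000 cells/well, attached for 10-12 hours, then exposed to compounds for 30-36 hours at 37C before ONE-Glo luminescence.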
NPC1 promoter act = qHTS Assay for NPC1 Promoter Activators | AID 485313, 2010 | Potency, µM (series often up to 9.22 µM), inactives show at the top dose activation, hits mostly activators | actives 2.4% (n = 320,000) | Huh7 NPC1 promoter luciferase reporter, 24 h; note: % of control where 0% means no effect; nearly all actives have a fitted effect of over 60% in size
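Huh7 cells stably carrying NPC1 promoter–luciferase, plated in Opti-MEM with 10% FBS for 2 h, were exposed to compound in DMSO for 24 h at 37 °C; luciferase reagent was added for 10 min and luminescence read.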
ELG1 FLuc counter = qHTS screen for small molecules that inhibit ELG1-dependent DNA repair: Hit Confirmation in Cell-Based Luciferin Assay | cell-free firefly luciferase luminescence counter-screen, ViewLux | Potency, µM (top dose mostly 46.1 µM), inactives show at the highest dose activity change, negative = inhibition, hits mostly inhibitors | shares compounds with ELG1 DNA repair | actives 3% (n = 350); note: % is set by controls: 0 for no effect and ±100 for the full control effect
ELG1-Luc inh = HTS assay for small molecules that inhibit ELG1-dependent DNA repair in human embryonic kidney (HEK293T) cells expressing luciferase-tagged ELG1: Hit Confirmation; shares compounds with ELG1 DNA repair; HEK293T ELG1-luciferase levels, luminescence; cells co-treated with 5-fluorouridine; Potency, µM (doses to about 46.1 µM), inactives show at the highest dose activity change, negative = inhibition, usual class: inhibitors; actives 68% (n = 670); note: % is set by controls: 0 for no effect and ±100 for the full control effect; nearly all actives have a fitted effect of over 55% in size
ELG1-Luc MMS = MMS-stimulated human ELG1 repair inhibition, confirmed. shares compounds with ELG1 DNA repair. HEK293T luciferase-tagged ELG1 level, MMS stimulated. Potency, µM (highest dose often 46.1 µM), for the others: at the top dose activity change, negative = inhibition, hits mostly inhibitors. actives 53% (n = 670); note: % is set by controls: 0 for no effect and ±100 for the full control effect; nearly all actives have a fitted effect of over 60% in size
ELG1 5FU viab = qHTS screen for small molecules that inhibit ELG1-dependent DNA repair: Hit Confirmation with 5FU Viability | shares compounds with ELG1 DNA repair | cell viability with 5-FU, ELG1-dependent repair | Potency, µM (series often up to 46.1 µM), inactives show at the highest dose activity change, negative = viability loss, usual class: cytotoxic | 670 tested, under 10 active;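 note: ELG1-luc HEK293T cells cotreated with 5-fluorouridine at 10 µM final; viability measured 16 h after compound addition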
ELG1 MMS cell = qHTS screen for small molecules that inhibit ELG1-dependent DNA repair: Hit Confirmation with MMS Viability; Potency, µM (titrated, usually from 46.1 µM), for the others: at the top dose activity change, negative = viability loss, most hits filed as cytotoxic; shares compounds with ELG1 DNA repair; actives 33% (n = 670); Cell viability with MMS, ELG1-dependent DNA repair;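 note: ELG1-luc HEK293T cells co-treated with 10 µM MMS; viability read 16 h after compound addition; % is set by controls: 0 for no effect and ±100 for the full control effect; nearly all actives have a fitted effect of over 60% in size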
Cell viab unstim = qHTS screen for small molecules that inhibit ELG1-dependent DNA repair: Hit Confirmation with Unstimulated Viability Assay; cell viability counter-screen, unstimulated, luminescence; Potency, µM (highest dose often 45.9 µM), inactives show top-dose activity change, negative = loss of viability, actives largely listed as cytotoxic; actives 8% (n = 900); shares compounds with ELG1 DNA repair;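 note: compound exposure lasted 16 hours before reading; % is set by controls: 0 for no effect and ±100 for the full control effect; nearly all actives have a fitted effect of over 55% in size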
FLuc biochem = qHTS screen for small molecules that inhibit ELG1-dependent DNA repair: Hit Confirmation in Biochemical Luciferin Assay. shares compounds with ELG1 DNA repair. purified firefly luciferase, luminescence counter-screen. Potency, µM (doses to about 57.5 µM), without a hit: top-dose activity, negative = inhibition, hits mostly inhibitors. actives 10% (n = 350). AID 624253, 2012; note: % is set by controls: 0 for no effect and ±100 for the full control effect
Starred values were filed as active, the others as inactive; u = inconclusive; x = no result shown. Only some compounds are listed: those with a hit (about 9.4% of all), similar ones and a draw of the others. Calls come from the whole dose curve; as a rule, active = well fitted curve in the direction sought with a large enough effect; inconclusive = small, poorly fitted or top-dose-only effect, or another doubt; inactive = no such curve, though single readings can be large; an effect the other way counts as inactive or inconclusive. Potency is the fitted concentration of half-maximal effect.

SMILES	Rab9 prom act	ELG1 genotoxic	ELG1 DNA repair	FLuc modulator	SMN2 splice enh	NPC1 promoter act	ELG1 FLuc counter	ELG1-Luc inh	ELG1-Luc MMS	ELG1 5FU viab	ELG1 MMS cell	Cell viab unstim	FLuc biochem
COc1cc(C(=O)OCCc2cc3ccccc3c(=O)o2)cc(OC)c1OC	-3%	-6%	u	-6%	x	-32%	x	4.4µM*	u	u	u	u	x
CCCCSCCCNC(=O)C1CCN(Cc2nc(-c3ccc(CC)cc3)oc2C)CC1	x	x	x	-18%	2%	x	x	x	x	x	x	x	x
Cc1ccn2c(Nc3c(C)cccc3C)c(-c3ccc(Cl)s3)nc2c1	x	x	x	-3%	3%	x	x	x	x	x	x	x	x
C/C(=N\NC(=O)c1c(C)nc2ccccn12)c1ccc(O)cc1O	-47%	u	2.9µM*	1%	x	-37%	x	u	u	-15%	u	u	x
COC(=O)c1ccccc1NC(=O)C1CCCN(C(=O)c2cnn(-c3ccc(F)cc3)c2-n2cccc2)C1 (centres undefined)	x	x	x	-11%	x	x	x	x	x	x	x	x	x
Cc1ccc(-n2c(=O)c3oc4ccccc4c3n(CC(=O)Nc3ccc(F)c(Cl)c3)c2=O)cc1C	x	x	x	0%	x	x	x	x	x	x	x	x	x
COc1cc2c(cc1OC)CN(C(=O)c1nn(Cc3ccccc3)c(=O)c3ccccc13)CC2	-9%	-11%	2.6µM*	2%	x	-6%	x	1.1µM*	u	u	u	u	x
COc1ccc(/C=C/c2onc(C)c2S(=O)(=O)N2CCC(C(=O)N3CCCCCC3)CC2)cc1	1%	-5%	2.6µM*	0%	x	-7%	x	3.1µM*	16µM*	u	-12%	-16%	x
CC(C)(C)OC(=O)N1CCC(c2c(C(=O)NCc3ccccn3)cnn2-c2ccccc2)CC1	x	x	x	-6%	x	x	x	x	x	x	x	x	x
Cc1ccc(-c2csc3ncnc(N4CCN(C(=O)c5ccccc5)CC4)c23)cc1	-1%	-28%	18µM*	-1%	-20%	-2%	u	16µM*	25µM*	u	u	u	1%
COc1ccc(N2CCOCC2)c(NC(=O)c2ccc3c(c2)OCO3)c1	-1%	6%	3%	-15%	x	-2%	x	x	x	x	x	x	x
CCOc1ccc(C(=O)Nc2ccccc2N2CCN(C(=O)c3ccccc3)CC2)cc1[N+](=O)[O-]	-10%	-8%	4.6µM*	-1%	x	-8%	x	6.3µM*	u	6%	-1%	-15%	x
CC1(C)Cc2c(c(N3CCOCC3)nc3sc4c(=O)[nH]cnc4c23)CS1	-5%	-2%	-7%	1%	-2%	-2%	6%	14µM*	6%	u	13%	-5%	3%
Cc1cc(C)cc(NC(=O)CCc2nc3sc4c(c3c(=O)[nH]2)CCCC4)c1	-26%	0.73µM*	-11%	5%	x	-10%	8%	x	x	x	x	u	-4%
Cc1cc(NC(=O)c2cccc3ccccc23)cc(C)c1OCC(=O)N1CCOCC1	-5%	-9%	-25%	u	-13%	-1%	x	x	x	x	x	x	x
C[C@H](CO)N1C[C@H](C)[C@@H](CN(C)C(=O)Nc2ccc(C(F)(F)F)cc2)Oc2c(NC(=O)Nc3ccc4c(c3)OCO4)cccc2C1=O	x	-3%	0.58µM*	x	x	x	6%	2µM*	-18%	u	9%	-12%	u
CCOC(=O)c1sc(N(Cc2ccccc2)C(=O)COC(=O)c2ccc(O)cc2)nc1C	12%	-13%	1.3µM*	-2%	-92%	3%	x	2µM*	0.71µM*	-15%	0.79µM*	u	x
CC(C)c1ccc2oc(-c3ccc(NC(=O)c4cccc(Br)c4)cc3)nc2c1	x	x	x	-12%	-14%	x	x	x	x	x	x	x	x
CCOC(=O)C1CCN(C(=O)c2cc3c(-c4ccc(OC)c(OC)c4)nn(C)c3s2)CC1	7%	-2%	u	-13%	-1%	-2%	x	x	x	x	x	x	x
O=C(NCCOc1nc(N2CCCCC2)nc(N2CCCCC2)n1)Nc1ccccc1	-2%	-14%	u	3%	x	-11%	x	x	x	x	x	x	x
